Compound activity deposited in PubChem BioAssay by University of Kansas High Throughput Screening Laboratory.
Shown are actives, neighbours in structure and some others; about 3.6% of the full set was active somewhere.
mHTT-CaM PPI inh – disrupts binding of mutant huntingtin to calmodulin | AlphaScreen His-mHTT/GST-CaM binding, luminescence | inhibition, % at 15 µM | 190,000 tested, 3.6% active | AID 1671202;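 further: 0% = both proteins with DMSO and 100% = one protein alone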
Pf apPOL block – Pf-apPOL DNA polymerase inhibition. Recombinant Pf-apPOL, molecular beacon fluorescence, 1.5 h. inhibition, % at 10 µM. 210,000 tested, 0.25% active. AID 1794808
Starred values were filed as active, the others as inactive; i = inactive; x = not tested or not shown; + = active, no number. No stated cut-off is given here; in the data, active means inhibition above about 50%; inactive means the rest.

SMILES	mHTT-CaM PPI inh	Pf apPOL block
Cc1ccc(NC(=O)C2CCC(N3C(=O)c4ccccc4C3=O)CC2)cc1Cl (stereo not drawn)	0	-16
CC1=CC(C)(C)N(C(=O)CSc2ccccn2)c2ccccc21	-17	-2
O[C@@H]1CN(CC2CCCCC2)[C@@H](c2ccccc2)C[C@H]1n1cc(C2CC2)nn1	5	-4
COc1cc(C2C(C#N)=C(N)Oc3n[nH]c(-c4ccc(Br)cc4)c32)cc(OC)c1O (stereo not drawn)	87*	-8
CCNC(=O)CN1CCN(Cc2ccc3c(c2)OCO3)CC1	3	-3
COCCCNC(=O)C1CCN(Cc2cc3ccccc3n2Cc2ccccc2)CC1	93*	3
CCc1cc(C2CCCN2Cc2ccc(SC)cc2)on1 (stereo not drawn)	-4	1
Brc1ccc(C2=CC(c3cccc(Br)c3)n3nnnc3N2)cc1 (stereo not drawn)	3	-2
Cc1ccc(C)c(CN2C(=O)C3(OCCCO3)c3ccccc32)c1	-22	-7
O=C(NCCCn1ccnc1)C(=O)Nc1ccc(F)c(Cl)c1	70*	-2
COc1ccc(Oc2coc3cc(OC(=O)C4CCCCC4)ccc3c2=O)cc1	0	-12
Cc1cc(C)c(NC(=O)c2cccc(I)c2)c(C)c1	-16	-3
CCOc1ccccc1CN1CCc2nc(Nc3ccc(OC)cc3OC)ncc2C1	55*	-6
Cc1cc(NC(c2cccc([N+](=O)[O-])c2)c2ccc3cccnc3c2O)no1 (stereo not drawn)	100*	1
CCN(CC)C(=O)CC(c1cc(OC)c(OC)c(OC)c1)c1c(OC)cc(OC)c2ccc(=O)oc12 (stereo not drawn)	26	-3
Cc1ccc2c(c1)C1CC(C)(O2)N(c2cccc(C(=O)O)c2C)C(=O)N1 (stereo not drawn)	-4	1
Cc1ccc(C2=N/C(=C\c3ccccc3F)C(=O)O2)cc1[N+](=O)[O-]	0	0
O=C(C1CCCC1)N1CCCC2(CC(c3ccccc3)=CO2)C1 (stereo not drawn)	-3	-5
COc1ccc(C2=NC3(CCCCC3)N(CC(=O)Nc3ccc(F)c(F)c3)C2=O)cc1	98*	-6
Cc1cccc(-c2noc(C3CCCN3C(=O)c3cc(F)ccc3F)n2)c1 (stereo not drawn)	-9	-3
CSc1ccc(/C=C2\SC(c3ccc(C)cc3)=NC2=O)cc1	4	-6
CC1NC2(C(=O)N(C/C=C/c3ccccc3)c3ccccc32)C2C(=O)N(Cc3ccccc3)C(=O)C12 (stereo not drawn)	52*	-12
COc1ccc(C)cc1NC(=O)c1cc2nc(-c3ccco3)cc(C(F)(F)Cl)n2n1	13	-4
CCN1CCN(C2=NC(=O)/C(=C\c3cc(OC)c(OC)c(OC)c3)S2)CC1	4	-3
COc1ccc(C(C)NC(=O)c2cc(NC(C)=O)cc3nc(C)ccc23)cc1 (stereo not drawn)	54*	42
SMILES	mHTT-CaM PPI inh	Pf apPOL block
CCC(C(=O)N1CCC(c2nc(C(=O)N3CCOCC3)c(C)o2)CC1)c1ccccc1 (stereo not drawn)	15	10
N=c1oc2c(Cl)cc(Cl)cc2cc1C(N)=O	91*	-2
COC(=O)Cn1cnc([N+](=O)[O-])n1	-6	x
O=C(Oc1cccc(C(F)(F)F)c1)c1ccc(-c2cccs2)s1	x	-4
O=C(NCc1ccc(N2CCCC2)cc1)c1cccc(N2CCNC(c3ccccc3)C2)n1 (stereo not drawn)	82*	-1
O=C(O)c1n[nH]nc1C(=O)O	63*	x
O=C(Nc1nnc(/C=C/c2ccccc2)s1)Nc1ccc(Cl)cc1Cl	-2	-2
O=C(c1nccc2ccccc12)N1CCn2cnnc2C1	-2	-4
COCCCNC(=O)C1CCN(Cc2cc3ccccc3n2Cc2cccc(F)c2)CC1	51*	4
CC(C)c1ccc(NC(=O)C2CC2c2ccccc2)cc1 (stereo not drawn)	-5	2
CC[C@@H]1C(c2cccc(Cl)c2)=NN(c2ccccc2)[C@H]1C(=O)N1CCOC1=O	-61	-6
N#Cc1ccc(C(=O)NC2CCN(C(=O)C3CC3)C2)cc1 (stereo not drawn)	4	-1
COC(=O)c1ccc(CN2CCCC2c2cc(C(C)C)no2)cc1 (stereo not drawn)	-4	0
O=C(NCc1ccco1)C1CCN(Cc2cc3ccccc3n2Cc2ccccc2)CC1	73*	3
CC(=O)Nc1ccc(S(=O)(=O)Nc2ccc(Nc3ccccc3)cc2)cc1	83*	1
CC(C)C(=O)Nc1ccc(C2(C(=O)N(C)Cc3ccccc3)CCCCC2)cc1	6	-2
COc1cccc(CNC(=O)c2c[nH]n3c(=O)c(Cc4ccc(C)cc4)c(C)nc23)c1	61*	-17
COc1ccc(N2CCN(C(=O)CN(c3ccccc3F)S(C)(=O)=O)CC2)cc1	6	-10
O=S(=O)(c1cccc2cccnc12)N1CCN(C(c2ccccc2)c2ccccc2)CC1	x	-2
CNC(=O)Cc1cn(Cc2ccc(F)cc2)c2ccccc12	-2	-19
CN(C)c1ccc(C(=O)Nc2ccc(O)c3c(=O)cc(-c4ccccc4Cl)oc23)cc1	54*	2
Cc1cc(NC(=O)CSc2nc3ccccc3s2)no1	-24	0
